Laboratory results published in ChEMBL document CHEMBL1961873, “Compounds: GSK PKIS; Assays: Nanosyn kinase panel” (2012).

Assays:
[1] = target: Serine/threonine-protein kinase pim-2 (Homo sapiens) (UniProt Q9P1W9); settings: at 1 µM;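 further: each value is a mean of the inhibition measurements against the kinase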
[2] = target: Serine/threonine-protein kinase pim-3 (Homo sapiens) (UniProt Q86V86); settings: at 0.1 µM
[3] = target: Serine/threonine-protein kinase pim-3 (Homo sapiens) (UniProt Q86V86); settings: at 1 µM
[4] = target: T1, MAP kinase-activated protein kinase 5 (Homo sapiens) (UniProt Q8IW41); settings: at 0.1 µM
T1 sequence (whole entry): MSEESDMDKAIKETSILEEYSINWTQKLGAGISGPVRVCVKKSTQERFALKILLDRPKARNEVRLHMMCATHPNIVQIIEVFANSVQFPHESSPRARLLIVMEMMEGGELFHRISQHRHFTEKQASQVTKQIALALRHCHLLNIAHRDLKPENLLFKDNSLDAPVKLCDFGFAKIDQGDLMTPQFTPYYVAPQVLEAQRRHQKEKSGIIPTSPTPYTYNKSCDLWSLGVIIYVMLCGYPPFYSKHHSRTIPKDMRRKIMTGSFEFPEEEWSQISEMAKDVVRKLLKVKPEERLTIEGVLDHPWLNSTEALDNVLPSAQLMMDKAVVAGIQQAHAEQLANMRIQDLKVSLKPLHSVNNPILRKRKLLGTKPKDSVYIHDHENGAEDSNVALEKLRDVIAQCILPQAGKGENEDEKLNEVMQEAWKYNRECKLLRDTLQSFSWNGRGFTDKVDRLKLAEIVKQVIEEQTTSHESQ

[5] = target: T1, MAP kinase-activated protein kinase 5 (Homo sapiens); settings: at 1 µM
[6] = target: Serine/threonine-protein kinase SIK1 (Homo sapiens) (UniProt P57059); settings: at 0.1 µM
Sequence of Serine/threonine-protein kinase SIK1 (Homo sapiens) (P57059 whole entry): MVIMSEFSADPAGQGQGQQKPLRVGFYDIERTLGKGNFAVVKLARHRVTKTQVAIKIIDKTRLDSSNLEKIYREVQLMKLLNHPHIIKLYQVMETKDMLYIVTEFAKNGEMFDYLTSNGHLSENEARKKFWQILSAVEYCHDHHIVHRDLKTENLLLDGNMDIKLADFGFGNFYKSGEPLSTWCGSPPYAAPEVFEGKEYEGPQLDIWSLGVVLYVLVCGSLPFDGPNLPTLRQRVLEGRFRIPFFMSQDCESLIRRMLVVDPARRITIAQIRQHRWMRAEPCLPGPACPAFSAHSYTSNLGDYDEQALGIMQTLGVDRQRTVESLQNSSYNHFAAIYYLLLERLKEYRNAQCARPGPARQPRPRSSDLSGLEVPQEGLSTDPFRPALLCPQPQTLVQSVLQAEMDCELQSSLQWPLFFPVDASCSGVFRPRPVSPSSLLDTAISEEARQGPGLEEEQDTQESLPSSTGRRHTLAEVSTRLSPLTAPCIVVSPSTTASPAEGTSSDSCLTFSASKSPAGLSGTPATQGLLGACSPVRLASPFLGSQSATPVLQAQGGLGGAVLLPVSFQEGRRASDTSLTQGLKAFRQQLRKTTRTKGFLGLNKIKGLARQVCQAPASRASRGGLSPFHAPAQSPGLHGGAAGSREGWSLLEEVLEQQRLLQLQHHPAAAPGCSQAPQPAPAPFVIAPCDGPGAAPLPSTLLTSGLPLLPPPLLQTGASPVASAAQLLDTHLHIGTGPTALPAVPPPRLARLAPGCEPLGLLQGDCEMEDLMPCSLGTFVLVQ

[7] = target: Serine/threonine-protein kinase SIK1 (Homo sapiens) (UniProt P57059); settings: at 1 µM
[8] = target: Serine/threonine-protein kinase SIK2 (Homo sapiens) (UniProt Q9H0K1); settings: at 0.1 µM
Sequence of Serine/threonine-protein kinase SIK2 (Homo sapiens) (Q9H0K1 whole entry, looked up): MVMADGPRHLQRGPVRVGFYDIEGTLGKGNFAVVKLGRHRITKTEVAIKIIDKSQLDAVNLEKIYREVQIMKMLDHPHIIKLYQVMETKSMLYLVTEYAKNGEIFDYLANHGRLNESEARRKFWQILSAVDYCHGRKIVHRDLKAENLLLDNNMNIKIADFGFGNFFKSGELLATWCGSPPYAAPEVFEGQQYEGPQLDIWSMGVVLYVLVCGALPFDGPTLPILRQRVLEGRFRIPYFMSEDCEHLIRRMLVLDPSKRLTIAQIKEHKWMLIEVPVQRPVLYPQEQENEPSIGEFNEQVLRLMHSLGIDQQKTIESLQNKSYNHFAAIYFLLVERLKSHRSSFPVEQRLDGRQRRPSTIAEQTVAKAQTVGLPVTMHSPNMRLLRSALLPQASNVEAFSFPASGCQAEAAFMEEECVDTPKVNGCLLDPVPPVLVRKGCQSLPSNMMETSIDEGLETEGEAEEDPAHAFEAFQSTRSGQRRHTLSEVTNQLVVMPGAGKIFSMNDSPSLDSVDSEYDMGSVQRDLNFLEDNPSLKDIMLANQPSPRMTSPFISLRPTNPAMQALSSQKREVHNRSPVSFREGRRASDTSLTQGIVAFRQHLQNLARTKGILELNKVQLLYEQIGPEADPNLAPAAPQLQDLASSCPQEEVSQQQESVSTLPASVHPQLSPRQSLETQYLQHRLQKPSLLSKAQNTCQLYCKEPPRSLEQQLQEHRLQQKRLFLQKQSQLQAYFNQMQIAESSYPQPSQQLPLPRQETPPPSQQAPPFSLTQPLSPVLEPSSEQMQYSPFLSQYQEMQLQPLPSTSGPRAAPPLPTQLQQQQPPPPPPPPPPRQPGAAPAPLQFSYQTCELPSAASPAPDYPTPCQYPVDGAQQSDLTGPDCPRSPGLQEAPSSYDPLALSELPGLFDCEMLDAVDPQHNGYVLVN

[9] = target: Serine/threonine-protein kinase SIK2 (Homo sapiens) (UniProt Q9H0K1); settings: at 1 µM
[10] = target: T2, Serine/threonine-protein kinase TBK1 (Homo sapiens) (UniProt Q9UHD2); settings: at 0.1 µM
T2 sequence (whole entry): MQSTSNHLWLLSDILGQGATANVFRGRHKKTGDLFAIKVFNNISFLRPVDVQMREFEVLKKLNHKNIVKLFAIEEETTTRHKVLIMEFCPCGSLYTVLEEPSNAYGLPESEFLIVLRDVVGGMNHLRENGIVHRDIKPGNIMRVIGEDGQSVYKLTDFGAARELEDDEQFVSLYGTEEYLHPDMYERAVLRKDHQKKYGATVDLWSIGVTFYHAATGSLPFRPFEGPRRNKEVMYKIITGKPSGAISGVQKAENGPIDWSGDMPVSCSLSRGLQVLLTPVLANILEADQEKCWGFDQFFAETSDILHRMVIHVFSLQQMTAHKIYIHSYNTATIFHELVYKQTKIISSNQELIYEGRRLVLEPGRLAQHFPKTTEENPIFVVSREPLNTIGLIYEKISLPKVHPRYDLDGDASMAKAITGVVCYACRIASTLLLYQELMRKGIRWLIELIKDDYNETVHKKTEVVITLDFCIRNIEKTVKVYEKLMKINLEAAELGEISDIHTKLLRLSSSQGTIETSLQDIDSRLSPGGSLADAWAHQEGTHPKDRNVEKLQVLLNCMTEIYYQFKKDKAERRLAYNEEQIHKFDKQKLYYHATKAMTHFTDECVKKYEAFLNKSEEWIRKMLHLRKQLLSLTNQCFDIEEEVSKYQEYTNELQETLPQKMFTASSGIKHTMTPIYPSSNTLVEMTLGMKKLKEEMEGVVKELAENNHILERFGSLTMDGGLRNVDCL

[11] = target: T2, Serine/threonine-protein kinase TBK1 (Homo sapiens); settings: at 1 µM
[12] = target: T3, Testis-specific serine/threonine-protein kinase 1 (Homo sapiens) (UniProt Q9BXA7); settings: at 0.1 µM
T3 sequence (whole entry): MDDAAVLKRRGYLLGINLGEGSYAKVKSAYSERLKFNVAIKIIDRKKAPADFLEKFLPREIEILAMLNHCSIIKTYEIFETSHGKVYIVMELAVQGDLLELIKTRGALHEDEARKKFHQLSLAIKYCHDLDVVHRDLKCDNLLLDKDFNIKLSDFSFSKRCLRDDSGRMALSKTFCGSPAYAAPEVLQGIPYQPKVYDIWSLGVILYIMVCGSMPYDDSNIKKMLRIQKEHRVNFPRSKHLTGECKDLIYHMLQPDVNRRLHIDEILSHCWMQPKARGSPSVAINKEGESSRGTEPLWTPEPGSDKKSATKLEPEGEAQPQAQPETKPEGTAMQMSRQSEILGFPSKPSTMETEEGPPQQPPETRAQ

[13] = target: T3, Testis-specific serine/threonine-protein kinase 1 (Homo sapiens); settings: at 1 µM
[14] = target: T4, Testis-specific serine/threonine-protein kinase 2 (Homo sapiens) (UniProt Q96PF2); settings: at 0.1 µM
T4 sequence (whole entry): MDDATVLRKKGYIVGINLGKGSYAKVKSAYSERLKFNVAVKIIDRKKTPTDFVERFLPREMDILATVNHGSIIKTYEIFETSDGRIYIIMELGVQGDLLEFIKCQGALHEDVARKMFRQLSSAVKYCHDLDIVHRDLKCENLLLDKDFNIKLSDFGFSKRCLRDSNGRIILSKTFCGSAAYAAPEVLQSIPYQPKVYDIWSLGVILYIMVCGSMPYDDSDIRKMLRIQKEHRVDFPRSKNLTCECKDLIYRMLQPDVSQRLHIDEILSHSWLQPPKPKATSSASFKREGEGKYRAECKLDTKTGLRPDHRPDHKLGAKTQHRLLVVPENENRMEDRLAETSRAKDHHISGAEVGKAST

[15] = target: T4, Testis-specific serine/threonine-protein kinase 2 (Homo sapiens); settings: at 1 µM
[16] = target: Casein kinase I isoform alpha (Homo sapiens) (UniProt P48729); settings: at 0.1 µM
Sequence of Casein kinase I isoform alpha (Homo sapiens) (P48729 2-337 limits assumed): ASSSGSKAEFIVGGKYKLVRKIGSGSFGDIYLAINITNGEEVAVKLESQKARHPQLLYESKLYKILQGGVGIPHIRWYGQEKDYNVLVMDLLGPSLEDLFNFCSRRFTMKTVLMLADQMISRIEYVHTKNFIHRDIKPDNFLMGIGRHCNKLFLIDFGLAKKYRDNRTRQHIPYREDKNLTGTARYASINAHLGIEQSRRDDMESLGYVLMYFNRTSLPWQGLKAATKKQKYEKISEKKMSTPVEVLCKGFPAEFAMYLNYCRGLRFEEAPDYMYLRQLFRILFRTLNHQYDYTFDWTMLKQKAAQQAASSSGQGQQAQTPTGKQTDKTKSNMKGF

[17] = target: Casein kinase I isoform alpha (Homo sapiens) (UniProt P48729); settings: at 1 µM
[18] = target: Casein kinase I isoform gamma-1 (Homo sapiens) (UniProt Q9HCP0); settings: at 0.1 µM
Sequence of Casein kinase I isoform gamma-1 (Homo sapiens) (Q9HCP0 whole entry, looked up, canonical isoform): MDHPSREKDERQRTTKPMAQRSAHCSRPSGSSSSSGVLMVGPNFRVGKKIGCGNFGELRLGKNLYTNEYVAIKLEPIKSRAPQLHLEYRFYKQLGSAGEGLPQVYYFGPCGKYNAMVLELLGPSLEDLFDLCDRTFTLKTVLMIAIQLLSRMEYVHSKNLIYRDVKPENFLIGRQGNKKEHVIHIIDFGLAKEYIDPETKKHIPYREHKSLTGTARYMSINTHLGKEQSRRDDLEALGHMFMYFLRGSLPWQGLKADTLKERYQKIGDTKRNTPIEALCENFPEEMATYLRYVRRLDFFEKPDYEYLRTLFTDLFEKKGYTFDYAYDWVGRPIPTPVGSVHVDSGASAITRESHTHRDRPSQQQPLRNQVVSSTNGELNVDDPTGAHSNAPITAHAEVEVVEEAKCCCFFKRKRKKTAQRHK

[19] = target: Casein kinase I isoform gamma-1 (Homo sapiens) (UniProt Q9HCP0); settings: at 1 µM
[20] = target: Casein kinase I isoform gamma-2 (Homo sapiens) (UniProt P78368); settings: at 0.1 µM;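 further: values are mean inhibition figures reported as part of the GSK PKIS dataset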
Sequence of Casein kinase I isoform gamma-2 (Homo sapiens) (P78368 whole entry, looked up, canonical isoform): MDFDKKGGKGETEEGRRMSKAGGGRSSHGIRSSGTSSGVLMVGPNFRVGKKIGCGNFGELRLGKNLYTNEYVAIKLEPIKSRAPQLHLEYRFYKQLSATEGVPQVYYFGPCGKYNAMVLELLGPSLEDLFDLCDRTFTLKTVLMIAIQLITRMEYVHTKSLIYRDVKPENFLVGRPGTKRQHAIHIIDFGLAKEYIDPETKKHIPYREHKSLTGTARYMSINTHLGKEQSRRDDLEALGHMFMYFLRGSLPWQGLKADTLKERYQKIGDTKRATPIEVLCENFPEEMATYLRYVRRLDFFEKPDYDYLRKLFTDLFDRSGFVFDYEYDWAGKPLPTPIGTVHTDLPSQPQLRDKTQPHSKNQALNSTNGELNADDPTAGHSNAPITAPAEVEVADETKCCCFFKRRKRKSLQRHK

Sequence of Serine/threonine-protein kinase pim-2 (Homo sapiens) (Q9P1W9 whole entry, looked up): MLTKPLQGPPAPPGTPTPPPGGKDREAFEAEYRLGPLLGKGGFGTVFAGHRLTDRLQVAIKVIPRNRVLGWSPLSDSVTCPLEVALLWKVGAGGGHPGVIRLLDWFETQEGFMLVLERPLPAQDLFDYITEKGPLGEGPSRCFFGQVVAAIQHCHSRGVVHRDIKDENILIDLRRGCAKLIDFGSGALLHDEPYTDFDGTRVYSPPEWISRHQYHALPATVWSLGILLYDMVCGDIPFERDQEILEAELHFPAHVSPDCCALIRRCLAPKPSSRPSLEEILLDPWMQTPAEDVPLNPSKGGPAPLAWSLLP

Row | SMILES | inhibition [1] | inhibition [2] | inhibition [3] | inhibition [4] | inhibition [5] | inhibition [6] | inhibition [7] | inhibition [8] | inhibition [9] | inhibition [10] | inhibition [11] | inhibition [12] | inhibition [13] | inhibition [14] | inhibition [15] | inhibition [16] | inhibition [17] | inhibition [18] | inhibition [19] | inhibition [20]
1 | Nc1nccc(-c2c(-c3ccc(F)cc3)ncn2CCCN2CCOCC2)n1 | 1.68% | 2.11% | 1.36% | 1.45% | 4.08% | 2.84% | 6.36% | 7.84% | 11.6% | 0.96% | 4.85% | 3.5% | 3.45% | 2.07% | 2.83% | 6.3% | 27.3% | 3.45% | 5.49% | 2.84%
2 | c1ccc(Nc2ncc(-c3ccccc3)o2)cc1 | -0.45% | 0.11% | 2.31% | 2.01% | 1.68% | 3.63% | 12.6% | 7.32% | 13.8% | 5.72% | 5.74% | 5.73% | 6.03% | 2.44% | 3.66% | 4.02% | 7.73% | 3.94% | 5.22% | 3.32%
3 | CN(c1ccc(NC(=O)Nc2ccc(OC(F)(F)F)cc2)cc1)c1ccnc(Nc2cccc(S(N)(=O)=O)c2)n1 | 0.39% | 0.72% | -1.83% | 0.88% | -0.8% | 3.04% | 7.29% | 0.98% | -0.49% | 0.04% | 9.01% | 1.37% | 2.44% | 1.3% | 1.3% | 2.69% | -0.75% | 2.75% | 3.06% | 2.32%
4 | Cc1nc(-c2ccccc2)n2nc(NCCCN3CCOCC3)ncc12 | 0.05% | -0.2% | 1.5% | 0.74% | 0.74% | 3.53% | 5.24% | -0.49% | 4.81% | 1.18% | 6.52% | 0.26% | 3.44% | 0.32% | 0.77% | 1.74% | 8.04% | 2.06% | 2.66% | 2.09%
5 | COc1cccc(-n2ncc3c(N/N=C/c4ccc(S(C)(=O)=O)cc4)ncnc32)c1 | -2.5% | 0.09% | 2.23% | 0.26% | 0.26% | 4.24% | 26% | 19.1% | 29.9% | 8.06% | 7.99% | 1.1% | -0.61% | 0.93% | 0.31% | 2.28% | 5.91% | -2.52% | -0.99% | -2.87%
6 | Cc1cc(Cl)cc2c1NC(=O)C2=NNc1ccc(S(N)(=O)=O)cc1 | 0.51% | 0.42% | 2.98% | 1.54% | 2.85% | 1.46% | 4.61% | 5.46% | -2.05% | 1.17% | 1.59% | 4.21% | 4.86% | 2.71% | 5.17% | 1.05% | 0.59% | 1.63% | 1.59% | 1.66%
7 | CCS(=O)(=O)c1ccc(OC)c(Nc2ncc(-c3cccc(OC)c3)o2)c1 | 0.96% | -0.8% | -0.55% | 0.94% | -0.22% | 6.26% | 28.6% | 8.33% | 31.2% | 0.69% | 9.22% | 1.15% | -0.25% | 1.31% | -3.49% | 1.44% | 6.31% | 2.59% | 6.2% | 1.91%
8 | NS(=O)(=O)c1ccc(NC=C2C(=O)Nc3ccc4ncsc4c32)cc1 | 5.46% | 2.4% | 13.1% | 2.33% | 13.9% | 5.99% | 34.1% | 9.07% | 40.7% | 13.4% | 65.6% | 8.91% | 33.5% | 2.62% | 3.73% | 4.2% | 22.3% | 5.22% | 18.2% | 3.58%
9 | COc1cc2ncn(-c3cc(OCc4ccccc4S(C)(=O)=O)c(C#N)s3)c2cc1OC | 1.39% | -0.4% | -0.82% | 0.7% | -0.19% | 16.1% | 61% | 21.9% | 69.4% | 64.9% | 83% | 22.1% | 69.2% | 0.6% | 4.54% | 3.32% | 3.58% | 3.26% | 4.23% | 2.02%
10 | CC(C)c1ccc2c(c1)NC(=O)/C2=N/Nc1ccc(S(N)(=O)=O)cc1 | 1.32% | 2.03% | 3.02% | 0.46% | 0.35% | 1.04% | 7.02% | 2.29% | 2.16% | -1% | -0.26% | -0.2% | 1.24% | 0.12% | 0.46% | 0.06% | 0.18% | 0.11% | 0.56% | 0.63%
11 | COc1ccc(-c2nn3ncccc3c2-c2ccnc(Nc3cccc(C(F)(F)F)c3)n2)cc1 | 0.24% | -0.01% | 0.75% | 1.02% | 1.07% | 7.99% | 2.26% | 4.76% | 8.4% | 0.76% | 1.7% | 0.61% | 1.94% | 1.17% | 0.38% | 0.44% | 2.43% | 2.67% | 2.71% | 2.72%
12 | Nc1nccc(C#Cc2cncnc2Nc2ccc(OCc3cccc(F)c3)c(Cl)c2)n1 | 1.29% | -0.87% | -1.09% | 0.74% | -0.01% | 5.03% | 6.42% | 5.11% | 8.28% | 4.36% | 9.39% | 2.97% | 1.86% | 1.69% | -1.18% | 4.12% | 5.01% | 3.44% | 4.16% | 2.25%
13 | CN(C)C(=O)O[C@@H]1CN[C@@H](C#Cc2cc3ncnc(Nc4ccc(OCc5cccc(F)c5)c(Cl)c4)c3s2)C1 | 0.58% | -0.21% | -1.29% | -0.43% | -2.16% | 0.03% | 3.96% | -0.41% | 10.1% | 4.03% | 2.9% | -0.67% | -0.36% | -0.92% | -1.41% | 9.15% | 6.58% | 2% | 6.01% | 1.45%
14 | Cc1ccc(C(=O)NC2CC2)cc1-c1ccc2[nH]ncc2c1 | 0.98% | 1.05% | 4.89% | -1.55% | -1.4% | -8.63% | -5.39% | -3.95% | -7.9% | -3.58% | -1.07% | -1.33% | -2.04% | -2.24% | -1.65% | -6.12% | -2.96% | -3.43% | -2.76% | -2.87%
